# Screens as filed in PubChem.
# PLK1 PBD inh – PLK1 (human) polo-box domain binding inhibition; Plk1 PBD binding of FITC phosphopeptide, fluorescence polarization; Potency, µM, actives largely listed as inhibitors; 360,000 compounds, 2.8% hits; P53350; note: series mostly up to about 57 µM; nearly all actives have a fitted effect of over 65% in size
# BAZ2B inh – inhibitors of human BAZ2B bromodomain. AlphaScreen BAZ2B-H3K14Ac peptide displacement. Potency, µM (doses to about 114 µM), usual class: inhibitors. 360,000 compounds, 4.4% hits; note: nearly all actives have a fitted effect of over 60% in size
#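 AlphaScreen displacement: compounds (up to 110uM) incubated 30 min at room temperature with a preformed 50 nM BAZ2B/50 nM biotinylated H3K14Ac peptide complex in PBS pH 7.4 with Tween-20. Donor and acceptor beads at 10 ug/mL final added, 20 min light-protected before reading.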
# HP1b binding inh – inhibitors of HP1-beta chromodomain binding to methylated histone tails. P83916. AlphaScreen HP1-beta / biotin-H3K9me3 peptide binding. Potency, µM (titrated, usually from 114 µM), usual class: inhibitors. 390,000 compounds, 0.56% hits; note: nearly all actives have a fitted effect of over 70% in size
#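 Compound inhibition of the preformed complex between 50 nM HP1-beta and 50 nM biotinylated H3K9me3 peptide was read by AlphaScreen. Buffer was PBS pH 7.4 with 0.01% Tween-20. Incubations ran 30 min at room temperature, with 10 ug/mL donor/acceptor beads.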
# G9a inh – G9a (human) methyltransferase inhibition; G9a H3K9 monomethylation, AlphaScreen, 2 h; Potency, µM (top dose mostly 102 µM), actives largely listed as inhibitors; 350,000 compounds, 8.8% hits; AID 504332; note: nearly all actives have a fitted effect of over 75% in size
#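 G9a (20 nM) preincubated 15 min RT with compounds, then 500 nM biotinylated H3K9 peptide and 20 uM SAM added; 2 h RT reaction. Monomethyl-H3K9 product detected by AlphaScreen with anti-H3K9me1 antibody, streptavidin donor and anti-rabbit IgG acceptor beads.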
# JMJD2A Tudor – blocks the human JMJD2A Tudor domain. AlphaScreen JMJD2A-Tudor / H3K4me3 peptide binding. AID 504339. 390,000 compounds, 4.4% hits. O75164. Potency, µM (highest dose often 114 µM), hits mostly inhibitors; note: nearly all actives have a fitted effect of over 50% in size
# Target sequence (O75164 whole entry, looked up, the tested form may be a part): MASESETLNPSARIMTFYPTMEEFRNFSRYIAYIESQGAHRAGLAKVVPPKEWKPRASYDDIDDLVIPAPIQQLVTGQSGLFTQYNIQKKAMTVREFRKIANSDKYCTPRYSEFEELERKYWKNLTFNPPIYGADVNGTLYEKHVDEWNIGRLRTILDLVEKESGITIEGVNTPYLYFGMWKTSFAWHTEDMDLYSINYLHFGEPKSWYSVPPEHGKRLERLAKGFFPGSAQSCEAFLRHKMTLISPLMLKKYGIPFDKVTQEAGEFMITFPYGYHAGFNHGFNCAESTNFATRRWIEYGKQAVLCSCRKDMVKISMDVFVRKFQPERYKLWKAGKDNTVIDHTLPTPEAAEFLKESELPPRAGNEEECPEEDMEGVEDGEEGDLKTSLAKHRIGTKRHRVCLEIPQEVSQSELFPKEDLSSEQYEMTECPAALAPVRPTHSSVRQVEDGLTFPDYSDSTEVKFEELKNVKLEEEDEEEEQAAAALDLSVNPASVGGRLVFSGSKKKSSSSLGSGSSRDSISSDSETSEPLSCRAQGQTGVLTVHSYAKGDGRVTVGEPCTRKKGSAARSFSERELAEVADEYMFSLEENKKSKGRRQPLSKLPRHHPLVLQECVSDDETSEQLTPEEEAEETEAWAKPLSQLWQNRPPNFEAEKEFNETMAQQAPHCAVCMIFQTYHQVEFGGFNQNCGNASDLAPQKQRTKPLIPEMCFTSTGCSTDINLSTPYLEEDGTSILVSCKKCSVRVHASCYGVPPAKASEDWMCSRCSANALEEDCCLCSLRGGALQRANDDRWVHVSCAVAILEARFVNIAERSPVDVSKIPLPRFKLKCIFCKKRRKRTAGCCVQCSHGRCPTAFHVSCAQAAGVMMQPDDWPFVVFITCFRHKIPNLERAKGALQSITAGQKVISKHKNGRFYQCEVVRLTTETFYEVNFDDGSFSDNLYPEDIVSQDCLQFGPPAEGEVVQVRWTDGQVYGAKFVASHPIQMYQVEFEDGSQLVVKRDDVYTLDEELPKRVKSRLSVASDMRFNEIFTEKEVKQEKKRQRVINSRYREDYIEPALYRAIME
# Sfp inh – inhibitors of Bacillus subtilis Sfp phosphopantetheinyl transferase | Q9F4F7 | Biochemical Sfp PPTase activity, qHTS | Potency, µM, usual class: inhibitors | 310,000 compounds, 3.5% hits | AID 1490;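 note: the enzyme is Sfp with the accession as filed and its product quenches rhodamine fluorescence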
#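 After 15 min at room temperature with compound, 15 nM Sfp received 5 uM rhodamine-CoA plus 12.5 uM BHQ-2-ybbR (50 mM Hepes pH 7.6, 10 mM MgCl2). Rate came from the fluorescence difference over 30 min, ex 525/em 598 nm.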
# Hits are given with their value; 0 = inactive; ? = inconclusive; - = no result shown; ! = not confirmed by another sample; [ ] = remark or other dose. Rows were chosen to be rich in hits. Some 12% of all compounds tested hit in one or more screens of this group. Calls come from the whole dose curve; as a rule, active = well fitted curve in the direction sought with a large enough effect; inconclusive = small, poorly fitted or top-dose-only effect, or another doubt; inactive = no such curve, though single readings can be large; an effect the other way counts as inactive or inconclusive.
SMILES,PLK1 PBD inh,BAZ2B inh,HP1b binding inh,G9a inh,JMJD2A Tudor,Sfp inh
O=C(NCc1ccco1)C1Cc2ccccc2CN1S(=O)(=O)c1ccccc1F (stereo not given),0,-,?,-,40µM,-
CCOC(=O)c1sc(S(C)(=O)=O)c2c1CCc1conc1-2,0,0,0,56.2µM,0,0
COc1ccc(C(=O)NCCn2cc(SCC(=O)NCc3ccco3)c3ccccc32)cc1,2.99µM,0,0,0[2.33 µM],?,?
CCN(CCCc1ccccc1)CCCc1ccccc1,0,?,0,?,22µM,0
O=C1NC(=S)N/C1=C/c1ccc(-c2c(Br)cc([N+](=O)[O-])cc2Br)o1,-,?,-,11.2µM,-,0
CC(C)C1Cc2c(sc(NC(=S)NC(=O)c3ccccc3)c2C#N)CO1 (stereo not given),24µM,0,0,0,0,0
CCOC(=O)C1(Cc2cccc(F)c2)CCN(Cc2nc(CC)[nH]c2C)CC1,0,?,0,40µM,50µM,0
CCn1c(-c2cccc(Cl)c2)n[nH]c1=S,0,0,0,6.3µM,7.1µM,0
CC[C@]1(c2ccccc2)NC(=O)NC1=O,-,-,-,-,-,0
CC(=O)Nc1c2c(nn1-c1ccc(F)cc1)CSC2,0,0,0,0,0,0
CCOC(=O)C1=C(CSc2nc(C)ccc2C#N)OC(N)=C(C#N)C1c1cccc(OC)c1OC (stereo not given),21µM,56µM,0,7.1µM,?,14µM
COc1ccc(N2CCN(C(=O)CC34CC5CC(CC(C5)C3)C4)CC2)c([N+](=O)[O-])c1,0,35.5µM,?,?,28.2µM,?
Cc1ccc(OCc2n[nH]c(=S)n2N)cc1C,0,0,0,?,?,?
CCOC(=O)c1c(C)oc2nc(C)nc(NCC3CCN(Cc4cc(C)ccc4C)CC3)c12,-,0,0,0,0,-
Cc1ccc(S(=O)(=O)N2CCN(C(=O)CSc3nnc(C)c(=O)[nH]3)CC2)cc1,0,0,0,56.2µM,0,0
CSc1ccc(CNC(=O)Cn2nc(N3CCN(c4ccccc4)CC3)ccc2=O)cc1,-,0,0,0,0,-
COC(=O)c1c(-c2ccc(S(C)(=O)=O)cc2)sc2ccc(OC)cc12,21µM,-,0,-,45µM,-
CCCC(c1nnnn1Cc1cccs1)N1CCN(C2CCCC2)CC1 (stereo not given),26.7µM,?,?,?,56.2µM,0
Cc1ccc(Cl)c(Nc2ccccc2C(=O)O)c1Cl,0,0,0,0,0,0
O=C(CCCc1nc2ccccc2s1)NC(c1ccccc1)c1ccccc1,0,0,0,0,0,0
COc1ccc(C(C(N)=O)c2ncc(C(F)(F)F)cc2Cl)cc1OC (stereo not given),0,0,0,-,0,0
O=C(C1CCN(CCCc2ccccc2)CC1)N1CCCCC1,0,?,?,20µM,0.89µM,0
Cc1ccsc1C(=O)N/N=C/C=C/c1ccccc1[N+](=O)[O-],0,0,0,?,0,0
COc1ccc(NC(=S)NC(NC(=O)CCl)C(Cl)(Cl)Cl)c([N+](=O)[O-])c1 (stereo not given),12µM,?,?,25µM,?,25µM
CC(C)CN(CC(C)C)S(=O)(=O)c1ccc(C(=O)Nc2sc3c(c2C(N)=O)CC(C)(C)NC3(C)C)cc1,-,0,0,0,0,-
SMILES,PLK1 PBD inh,BAZ2B inh,HP1b binding inh,G9a inh,JMJD2A Tudor,Sfp inh
O=S1(=O)CC=C(CSC(=S)NC2CCS(=O)(=O)C2)C1 (stereo not given),?,0,0,45µM,0,?
CC(C)N(C(=O)CSc1nc2c([nH]1)c(=O)n(C)c(=O)n2C)c1ccccc1,0,0,0,25.1µM,0,0
CN(C)c1ccc(S(=O)(=O)NCC(=O)NCCC2=CCCCC2)cc1[N+](=O)[O-],0,0,0,0,0,-
O=C(CN1CCN(CC(=O)Nc2cccc(F)c2)CC1)Nc1ccc(-c2ccccc2)cc1,0,0,0,?,0,0
C=CCn1c(CSCc2ccccc2)nnc1SCC(=O)NCc1ccccc1,0,0,0,0,0,0
COn1c(=O)c(-c2ccc(C)cc2)[n+]([O-])c2ccccc21,0,0,0,?,0,0
CN(C(=O)CO/N=C/c1ccc(OC(F)F)cc1)C1CCS(=O)(=O)C1 (stereo not given),0,0,0,0,0,0
CNC(=O)COC(=O)c1c2c(nc3ccccc13)CCC2,0,50.1µM,0,-,?,0
O=C(COc1ccccc1)Nc1nn[nH]n1,0,79µM,0,?,79µM,0
COC(=O)C1=C(C)N(CC(C)C)C(=O)/C1=C\c1cccs1,0,50.1µM,15.8µM,39.8µM,44.7µM,0
COc1ccc(C(=O)NNC(=S)NC(=O)c2cccs2)cc1,0,0,0,40µM,0,0
Cc1nc(C)c(C(=O)O)c(-c2ccsc2)c1C(=O)O,0,0,0,50.1µM,0,0
O=C(OCc1cc(=O)n2c(n1)sc1ccccc12)c1cccc(O)c1,?,0,?,0,35µM,0
CCN(CC)CCNc1nc(SC)nc2sc3c(c12)CCN(C)C3,0,0,0,?,0,0
Fc1ccccc1-c1csc(=Nc2cccnc2)n1CC1CCCO1 (stereo not given),0,?,0,0,?,0
Cc1ccc(C)c(NC(=O)c2ccc3c(=O)n4c(nc3c2)CCC4)c1,0,0,0,0[12.7 µM],0,-
COc1cc(NC(=O)COCc2cc(-c3ccc4c(c3)OCO4)on2)c(OC)cc1Cl,-,0,0,0,0,-
O=C(OC1Cc2c(O)cc(O)cc2OC1c1cc(O)c(O)c(O)c1-c1c(C2Oc3cc(O)cc(O)c3CC2OC(=O)c2cc(O)c(O)c(O)c2)cc(O)c(O)c1O)c1cc(O)c(O)c(O)c1 (stereo not given),-,-,-,-,-,45µM
Cn1c(CN2CCCC2)nc2cc(NC(=O)Nc3ccccc3)ccc21,0,0,0,0[12.7 µM],0,0
Cc1cc2oc(=O)cc(CN3CCN(Cc4ccccc4)CC3)c2cc1Cl,0,0,0,0,0[11.4 µM],0
CCCCCC(=O)Nc1nc(C)c(-c2csc(Nc3ccccc3OC)n2)s1,0,?,0,?,?,0
COc1cccc(-c2nc(CCl)cs2)c1,0,0,0,?,0,0
Cc1ccc(-c2noc(C3CCCN(C(=O)c4ccccc4)C3)n2)o1 (stereo not given),0,0,0,?,0,0
O=C(NCc1ccco1)c1ccccc1NS(=O)(=O)c1cccs1,0,0,0,?,0,0
CC(C)c1nn2c(=O)cc(COc3cccc(NC(=O)c4ccco4)c3)nc2s1,24µM,0,0,0,0,0
CC(C)N(C(=O)COC(=O)c1cncc(Br)c1)C(C)C,21µM,0,0,0,?,0
